Test results as given in PubChem BioAssay (NCI).
Compounds without any hit were thinned out: in the full panel of roughly 83,000, 20% have a hit.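 Each cell line was grown in a 96-well plate and treated with one concentration of compound for 48 hours. Values below 10 were considered active.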 Unmarked numbers belong to inactive results. Activity calls are given as the source filed them.

Legend:
Test in all cases: NCI-60 one-dose screen, 48 h (100 = growth as untreated, 0 = no growth, -100 = all killed)
Conditions in all cases: 10 µM unless noted
DU-145 prostate = test system: DU-145 prostate
K-562 leukemia = test system: K-562 leukemia
MALME-3M melanoma = test system: MALME-3M melanoma
MDA-MB-231 breast = test system: MDA-MB-231 breast
RXF 393 renal = test system: RXF 393 renal
SF-268 CNS = test system: SF-268 CNS
SF-295 CNS = test system: SF-295 CNS
SF-539 CNS = test system: SF-539 CNS
UACC-257 melanoma = test system: UACC-257 melanoma
M14 melanoma = test system: M14 melanoma

Compound	growth (DU-145 prostate)	growth (K-562 leukemia)	growth (MALME-3M melanoma)	growth (MDA-MB-231 breast)	growth (RXF 393 renal)	growth (SF-268 CNS) [%]	growth (SF-295 CNS)	growth (SF-539 CNS)	growth (UACC-257 melanoma) [%]	growth (M14 melanoma)
CCOC(=O)c1csc(NC(=O)COc2ccc(/C=C3\Oc4ccccc4C3=O)cc2)n1	114%	62.7%	109%	81.7%	79.6%	88.3	102%	95.5%	87.9	94.6%
CC(=O)c1c(C)nc2ccccc2c1/C=C/c1ccc(F)cc1	96.1%	60.2%	123%	93.8%	92.7%	90.6	84%	90.4%	95.2	107%
Clc1ccc(/C=N\N=C\c2ccc(Cl)c(Cl)c2)cc1Cl	3.88% (active)	88.8%	125%	80.6%	79.3%	91.9	81.1%	102%	106	88.6%
OCCn1cc(-c2nc(-c3c[nH]c4ncccc34)cs2)c2ccccc21	93.5%	54.2%	115%	66.4%	82.4%	84.1	81.1%	88.5%	93.1	97.7%
N=C(N)c1ccc(-c2ccc(-c3ccc(Cl)cc3Cl)s2)cc1	-24.7% (active)	-7.11% (active)	73.9%	-38% (active)	87.3%	42.4	-30.6% (active)	-28.9% (active)	88	41.5%
[O-]/[N+](=C\c1ccc(-n2cc(Cc3ccccc3Cc3cn(-c4ccc(/C=[N+](/[O-])c5ccccc5)cc4)nn3)nn2)cc1)c1ccccc1	106%	86.6%	102%	103%	116%	92.8	99.5%	92.2%	108	101%
CCN(CC)CCCCCNc1cc(OC(=O)c2ccc(Cl)cc2)cc2cccnc12	114%	75.3%	61%	85.8%	98.9%	114	120%	104%	95.9	102%
N#Cc1nc(-c2ccc(F)cc2)oc1S(=O)(=O)N1CCOCC1	93.8%	7.52% (active)	1.99% (active)	83.2%	-27.8% (active)	114	104%	66.7%	93.9	54.2%
N#Cc1ccc(O)c(C2=NCC(c3ccccc3)O2)c1 (stereo not given)	53.7%	23.4%	56.6%	46.4%	73.1%	47.2	36.4%	61.2%	35.4	41.8%
COc1ccc(C2=C(Br)C(=O)c3nc(C)ccc3C2=O)cc1	105%	36.7%	91.7%	73.2%	95.2%	94.6	105%	94.8%	64.2	92.8%
CCOC(=O)NC(C)C	120%	87.6%	104%	112%	77.4%	109	118%	95.9%	95	102%
Cc1cn(-c2cc(NC(=O)c3cncc(C#Cc4cnc(N)c5ncccc45)c3)cc(C(F)(F)F)c2)cn1	93.7%	5.81% (active)	23.8%	47.1%	59.6%	67.2	91%	72.3%	62.5	29.8%
COc1ccc(NC(=O)c2sc3nc(C)c(C(=O)/C=C/c4ccccc4)cc3c2N)cc1	26.5%	14.4%	97.3%	60.8%	-1.08% (active)	28.7	48.8%	38.2%	98.3	61.5%
COc1cc2c(c(OC)c1OC)CCC(c1cccc(C(=O)Nc3ccc(C#N)cc3)c1)O2 (stereo not given)	66.5%	20.4%	58.2%	49.4%	78.8%	80.1	42.5%	68.8%	44.5	37.7%
O=C(/C=C/c1cccc(Cl)c1)c1ccc(Nc2nc(Nc3ccc(F)cc3)nc(Nc3ccc(Cl)cc3)n2)cc1	162%	79.7%	108%	110%	-9.73% (active)	163	61.9%	142%	100	94.9%
COc1ccc(/C=C/C(=O)c2cc3c(N)c(C(=O)Nc4cccc5ccccc45)sc3nc2C)cc1	84.5%	28.8%	64.7%	93%	63.4%	74.5	54.4%	76.9%	65.2	60%
COc1ccc(-c2nc3cc(C(=O)NCc4ccccc4)ccc3n2C2CCCCC2)cc1	82.8%	41.1%	102%	77.5%	90.2%	79.4	51%	60.2%	96.7	78.1%
Oc1c(Br)cc(Br)c2ccc(Cn3cc(-c4ccccc4C(F)(F)F)nn3)nc12	86%	4.64% (active)	89.6%	109%	60.1%	94.1	104%	97.3%	79	94.6%
Cn1c(I)c(C#CCO[Si](C)(C)C(C)(C)C)c(=O)[nH]c1=O	99.9%	2.55% (active)	-51.2% (active)	91.5%	-15.3% (active)	105	101%	104%	96.6	83.1%
O=S(=O)(Nc1cc(Cl)ccc1Cl)c1ccc(-c2cnc(C3CC3)o2)cc1	70.8%	12%	55.7%	65.2%	44.8%	49.7	24.8%	25.1%	50.6	29.1%
COCCOc1cc2ncnc(N3CCN(c4ncc(S(=O)(=O)N5CCCCC5)cn4)CC3)c2cc1OCCOC	102%	96.3%	93.8%	106%	110%	93.3	99.6%	107%	101	97.8%
S=c1sc2c(Cl)nc(-c3cccnc3)nc2n1-c1ccccc1	27.4%	0.869% (active)	65.8%	-11.7% (active)	-42.1% (active)	14.6	96.1%	6.15% (active)	50	33%
O=C1Nc2ccccc2/C1=C/c1nc2ccccc2c(=O)[nH]1	99.3%	86.2%	92.8%	84.5%	96%	94.6	101%	93.6%	104	82.2%
CSc1nc2ccccc2cc1/C=[N+](\[O-])c1ccccc1	87.7%	15.1%	46.1%	46.5%	83.8%	56.6	86.7%	19.7%	90	27.6%
N#C/C(=C\c1c(-c2ccccc2)[nH]c2ccccc12)C(N)=O	108%	24%	93%	71.6%	122%	97.3	99.7%	71%	105	68.9%
CCOC(=O)c1cc(C(=O)c2cc(OC)c(OC)c(OC)c2)n2ncccc12	23.7%	10.9%	44.9%	31.2%	-4.2% (active)	47.7	13.6%	-12.3% (active)	52.1	3.88% (active)
O=C1C(Cl)=C(Nc2ccc(S(=O)(=O)N3CCOCC3)cc2)C(=O)c2ccccc21	101%	6.71% (active)	71.6%	31.3%	56.4%	78.3	99.7%	2.06% (active)	66.4	44.2%
